In the library only some 0.41% were active in any assay of this set; here they are far more common.
TRPML1 agonist = human mucolipin-1 channel agonism. Q9GZU1. TRPML1-expressing cells, Ca2+ dye fluorescence, FDSS. activation, % (concentration not given with the values). hit rate 0.12% among 410,000; in the data active = activation above about 50%; inconclusive = mostly about 30% to 49%; note: 0% is about no effect
Target sequence (Q9GZU1 whole entry, looked up): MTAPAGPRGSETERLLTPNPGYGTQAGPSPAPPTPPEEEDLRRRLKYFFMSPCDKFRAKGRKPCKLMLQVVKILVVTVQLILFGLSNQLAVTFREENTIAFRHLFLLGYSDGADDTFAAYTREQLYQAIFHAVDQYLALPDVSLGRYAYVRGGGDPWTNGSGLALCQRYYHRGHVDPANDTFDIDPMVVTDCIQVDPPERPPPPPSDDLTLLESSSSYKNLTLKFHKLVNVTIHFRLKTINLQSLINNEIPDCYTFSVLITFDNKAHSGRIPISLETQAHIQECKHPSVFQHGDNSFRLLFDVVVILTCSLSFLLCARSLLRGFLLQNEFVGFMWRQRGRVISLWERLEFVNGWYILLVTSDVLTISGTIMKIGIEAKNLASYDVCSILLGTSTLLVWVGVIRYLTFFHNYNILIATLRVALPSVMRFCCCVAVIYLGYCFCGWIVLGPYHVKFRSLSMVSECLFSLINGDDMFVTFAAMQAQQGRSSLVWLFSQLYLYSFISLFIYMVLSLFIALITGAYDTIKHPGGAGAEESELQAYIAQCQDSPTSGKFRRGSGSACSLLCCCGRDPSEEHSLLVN
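Tetracycline-induced TRPML1-DL cells are seeded and incubated overnight before loading with a no-wash Ca2+ dye and quencher. Agonist activity is taken from the 110 s fluorescence read following compound pin-transfer on an FDSS, before EC80 54-4 challenge.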
TRPV1 PAM = enhances activation of the human vanilloid receptor TRPV1. Q8NER1. TRPV1-expressing cells, Fluo-8 calcium influx, capsaicin EC20 potentiation. potentiation, % at 8.33 µM. hit rate 0.02% among 320,000; in the data active = potentiation above about 80%; inconclusive = between about 30% and that limit; note: 0% is about no effect
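TRPV1-expressing cells were cultured overnight at 35.5C and loaded with Fluo-8 calcium dye for 40 to 90 min at room temperature. After a 10 s baseline, compound was added and calcium influx was read kinetically for 3 min (ex 480/em 520 nm).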
TRPV1 ag = activates the human vanilloid receptor TRPV1; Q8NER1; TRPV1-expressing cells, Fluo-8 calcium influx, agonist mode; activation, % at 8.33 µM; hit rate 0.19% among 320,000; AID 540275; in the data active = activation above about 80%; inconclusive = between about 30% and that limit; note: 0% is about no effect
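Fluo-8 calcium influx in TRPV1-expressing cells, kinetic read (ex 480/em 520 nm). Compound added and read 3 min for agonist activity, followed by capsaicin at EC20 final and 2 min further read for enhancement.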
LDHA inh = inhibitors of human lactate dehydrogenase A. P00338. purified LDHA, NADH/diaphorase-resazurin fluorescence; hits give low values. activity change, % (values are at about 110 or 230 µM). hit rate 0.15% among 480,000. AID 1347041; in the data active = activity change below about -30%; inconclusive = mostly about -25% to -30%;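 note: plate controls were DMSO wells for no effect and wells without enzyme for full effect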
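Human LDH5 (2 nM) was incubated with 0.06 mM NADH and 0.2 mM pyruvate for 5 min at room temperature in Tris pH 7.4. Remaining NADH was coupled through diaphorase/resazurin, and resorufin fluorescence was read at 0 and 20 min.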
TRPML1 inh = inhibitors of human TRPML1 channel; Q9GZU1; TRPML1-inducible cells, Ca2+ dye fluorescence, FDSS; hits give low values; inhibition of EC80 agonist-evoked calcium signal; activity change, negative = inhibition, % (test concentration not listed); hit rate 0.02% among 390,000; in the data active = activity change below about -50%; inconclusive = between about -30% and that limit;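 note: stimulus is agonist 54-4 at its EC80 concentration; % is set by controls: 0 for no effect and ±100 for the full control effect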
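Tet-induced TRPML1-DL cells loaded with Ca8 no-wash calcium dye were read kinetically on FDSS. Compound addition was followed by EC80 agonist 54-4 (4 uM final); inhibition was read over 110 s.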
* = called active by the depositor; ? = inconclusive; . = not tested or not shown.

SMILES	TRPML1 agonist	TRPV1 PAM	TRPV1 ag	LDHA inh	TRPML1 inh
COc1ccc2[nH]c(=O)c(CN(C)C(=O)c3ccccn3)cc2c1	.	.	.	7	.
Cc1cc2nc3c(=O)n(CCc4ccccc4)c(=O)[nH]c3nc2cc1N	114*	-30	?	11	-27
CN(C)S(=O)(=O)c1cccc(NC(=O)c2cccc(Oc3ccccc3)c2)c1	.	.	.	-2	.
O=S(=O)(Nc1ccc(-c2ccc(N3CCCCCC3)nn2)cc1)c1ccc(Cl)s1	.	.	.	7	.
CCCc1cc(=O)oc2c(C)c(OC(C)C(=O)NCCCn3ccnc3)ccc12 (stereo not drawn)	.	.	.	-33*	.
C/C(=C\C=C(C#N)C#N)c1cc(C#N)c(N)o1	54*	2	10	10	3
Cc1nn(-c2nc3c(c(=O)n(CC(N)=O)c(=O)n3C)n2Cc2ccccc2)c(C)c1C	.	.	.	-33*	.
O=C(Cn1c(=O)oc2cc(S(=O)(=O)N3CCOCC3)ccc21)c1ccc(F)cc1	.	.	.	0	.
c1cc2nc(C34CC5CC(CC(C5)C3)C4)[nH]c2cn1	0	3	-5	-33*	-5
CCCCNC(=S)N/N=C/C=C(/C)CCC=C(C)C	.	.	.	5	.
CS(=O)(=O)N1CCN(C2C3CC4CC(C3)CC2C4)CC1 (stereo not drawn)	0	6	0	-32*	-4
CCN(CC)c1ccc2cc(NC(=O)CCC(=O)O)c(=O)oc2c1	?	-7	7	9	2
CONC(=O)COc1ccc(C)cc1C	.	.	.	11	.
Cc1nc2c3ccccc3nn2c(C)c1CCC(=O)Nc1ccc(C#N)cc1	.	.	.	8	.
CCOc1c(Br)cc(/C=C/c2ncc(C(=O)O)s2)cc1OC	.	.	.	5	.
N#Cc1c(SCC(=O)O)nc(N2CCOCC2)c2c1CCCC2	0	-2	-6	-6	25
Fc1ccccc1CN1CCC(NCC2CNc3ccnn3C2)CC1 (stereo not drawn)	.	.	.	3	.
O=C(c1cc(Br)ccc1Cl)N(C1CCCCC1)C1CCCCC1	.	.	.	2	.
CCOC(=O)c1cn(Cc2ccccc2)c(C(=O)OC(C)(C)C)c1O	60*	.	.	5	-5
CCN1CCCC1CNC(=O)c1nn(Cc2ccccc2)c(=O)c2ccccc12 (stereo not drawn)	.	.	.	3	.
Nc1ccc2c3c(cccc13)C(=O)N(c1ccccc1)C2=O	94*	2	-2	-1	-3
Clc1ccc(CN(CC2CCCO2)C(c2cccs2)c2nnnn2C2CCCC2)cc1 (stereo not drawn)	54*	-10	-2	-2	-3
COc1ccc(C=NNc2ccc(S(=O)(=O)Nc3ccccc3C(=O)O)cc2[N+](=O)[O-])c(OC)c1	1	.	.	-71*	-16
COc1cc2cc(C)c3nnc(SCC(=O)Nc4cc(C)on4)n3c2cc1OC	-1	108*	-9	-4	-23
O=C(Cc1cccs1)Nc1cccc(-c2nnc(-c3ccco3)o2)c1	1	89*	?	-13	20
SMILES	TRPML1 agonist	TRPV1 PAM	TRPV1 ag	LDHA inh	TRPML1 inh
O=C(COC(=O)C12CC3CC(CC(C3)C1)C2)Nc1ccc2[nH]c(=O)[nH]c2c1	0	-2	92*	0	12
O=C(O)C(=O)/C(=C/c1ccsc1)c1ccc2ccccc2n1	.	.	.	8	.
Cc1ccc(Sc2ccc(/C=C(\C#N)c3nc4ccccc4[nH]3)o2)cc1	.	.	.	1	.
COc1cccc(CNC(=O)CCn2ccc3cc(S(=O)(=O)N4CCCC4)ccc32)c1	-1	10	89*	0	15
CSc1ccccc1NC(=O)CN(C)CC(=O)Nc1ccccc1F	0	0	-1	-31*	-20
O=C(/C=C/c1ccccc1)Nc1cccnc1Cl	-1	-30	84*	-2	-12
NC(=O)c1ccsc1NC(=O)COC(=O)c1cccc(Cl)c1Cl	.	.	.	-3	.
CN1CCN(C(=O)/C=C/c2cn(-c3ccccc3)nc2-c2ccc3c(c2)OCCO3)CC1	1	-4	?	-2	-13
CCOC(=O)[C@H]1[C@H]2COc3ccc(C)cc3[C@@H]2N2C(=O)c3ccc(Cl)cc3NC(=O)[C@@]12C	1	.	.	-5	-4
Cc1cc(C(=O)COC(=O)c2ccco2)c(C)n1Cc1ccccc1	.	.	.	1	.
CC(C)(C)OC(=O)N1CCC(c2c(C(=O)N3CCN(c4ncccn4)CC3)cnn2-c2ccc(F)cc2F)CC1	1	.	.	-7	23
COc1cc(/C=C/C(=O)c2ccc3c(c2)OCO3)cc(Cl)c1O	56*	0	?	6	2
CSCCCNC(=S)NCc1ccccn1	.	.	.	-5	.
CCOc1ccc(C2c3cc(OC)c(OC)cc3CC(=O)N2c2ccccc2)cc1 (stereo not drawn)	0	8	-4	-15	-51*
O=C(c1cccs1)N1C[C@@H](n2cc(C3CC3)nn2)[C@H](O)C[C@@H]1c1ccc(Cl)cc1	-1	.	.	-36*	41
O=[N+]([O-])c1ccccc1S(=O)(=O)N1CCN(C2CCN(Cc3ccccc3)CC2)CC1	0	-9	0	-34*	18
Cc1ccc(S(=O)(=O)Nc2ccccc2N2CCOCC2)cc1	64*	-3	6	-1	-9
Cn1nc(C(=O)OCC(=O)N2CCc3ccccc32)c2ccccc2c1=O	3	-4	0	4	8
N/C(=N\OC(=O)c1ccc(Cl)cc1)c1nonc1N	1	-1	81*	-4	16
CCN(CC)c1nc(-c2cccs2)cs1	.	.	.	20	.
CC(C)C(=O)Nc1ccc(C(=O)CN2C(=O)NC3(CCOc4ccccc43)C2=O)cc1 (stereo not drawn)	0	24	91*	-13	-6
O=c1cc2oc3cc(O)c(O)cc3c(-c3ccccc3O)c-2cc1O	16	7	17	4	14
CCOc1ccc(C(C)=O)cc1CN(C)CC(=O)Nc1ccccc1Cl	.	.	.	5	.
Cc1cc(Cl)cc(C)c1OCCCCCn1ccnc1	0	0	5	0	9
COc1cccc(-c2nc(CC(=O)NC3CCN(Cc4ccccc4)CC3)cs2)c1	.	.	.	3	.
COc1cc(N2N=C(c3ccccc3)CC2c2ccccc2)c(C=O)cc1C=O (stereo not drawn)	-1	10	7	-2	53
CCOCCCNC(=O)c1ccc2c(=O)n(CCCOCC)c(=S)[nH]c2c1	1	-8	-1	-7	-5
COc1ccc(CC(=O)Nc2ccc(C(=O)Nc3ccccc3C(=O)O)cc2)cc1OC	1	-3	-1	-37*	6

Screens from PubChem BioAssay.
